Data from article PMC7862700, “An all-to-all approach to the identification of sequence-specific readers for epigenetic DNA modifications on cytosine”.

What was measured:
Assay in all cases: DAPPL (digital affinity profiling via proximity ligation, sequencing); 10 mM Tris-HCl pH 7.5, 50 mM NaCl, 1 mM DTT, 4% glycerol, room temperature, 30 min; GST-TFs on glutathione beads, 16-mer random dsDNA library, 0.1% formaldehyde crosslink after washing; high values mean tight binding
FLI1 = target: T1, FLI1 (Homo sapiens, UniProt Q01543 1-452); details: protein: recombinant; tags: N-terminal GST; dsDNA, one strand shown
T1 sequence: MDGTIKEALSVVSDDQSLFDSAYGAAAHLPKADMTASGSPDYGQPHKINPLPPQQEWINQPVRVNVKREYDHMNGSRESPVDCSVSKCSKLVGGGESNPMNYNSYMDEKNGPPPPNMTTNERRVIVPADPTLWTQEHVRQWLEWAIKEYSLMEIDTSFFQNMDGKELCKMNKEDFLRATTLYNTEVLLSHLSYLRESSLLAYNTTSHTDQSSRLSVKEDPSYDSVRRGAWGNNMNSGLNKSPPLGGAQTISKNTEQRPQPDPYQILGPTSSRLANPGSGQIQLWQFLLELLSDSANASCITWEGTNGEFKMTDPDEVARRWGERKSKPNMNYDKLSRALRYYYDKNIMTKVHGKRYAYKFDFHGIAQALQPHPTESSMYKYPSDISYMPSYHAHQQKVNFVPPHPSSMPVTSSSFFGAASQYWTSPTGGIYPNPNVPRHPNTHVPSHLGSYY
How it was run: (§1)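 Binding signal is defined as a hexamer's read frequency for one factor over its frequency for the tag-only sample. To obtain reads, GST-fused human transcription factors were expressed in yeast, captured on glutathione beads, barcoded with DNA and pooled with that sample. Pools met 200 nmole of a 16-mer random double-stranded DNA library in Tris/NaCl/DTT/glycerol buffer for 30 min at room temperature before washing, 0.1% formaldehyde crosslinking, proximity ligation (BsaI/T4 ligase, 1 h, 37 °C), PCR and Illumina NextSeq500 sequencing.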

ELK1 = target: T2, ELK1 (Homo sapiens, UniProt P19419 1-428); details: protein: recombinant; tags: N-terminal GST; dsDNA, one strand shown
T2 sequence: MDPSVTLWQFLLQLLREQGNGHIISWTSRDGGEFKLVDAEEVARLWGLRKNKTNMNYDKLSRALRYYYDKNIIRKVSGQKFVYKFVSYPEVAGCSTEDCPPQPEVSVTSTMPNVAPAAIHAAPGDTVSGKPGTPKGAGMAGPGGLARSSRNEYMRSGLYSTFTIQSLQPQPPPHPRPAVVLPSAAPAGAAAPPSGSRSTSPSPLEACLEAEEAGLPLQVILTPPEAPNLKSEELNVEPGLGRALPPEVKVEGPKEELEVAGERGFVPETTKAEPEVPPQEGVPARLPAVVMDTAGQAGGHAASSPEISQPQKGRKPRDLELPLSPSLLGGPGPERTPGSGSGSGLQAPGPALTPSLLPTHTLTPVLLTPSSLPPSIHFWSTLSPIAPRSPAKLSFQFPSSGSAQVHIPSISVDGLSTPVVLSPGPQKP
How it was run: as §1

GABPA = target: T3, GABPA (Homo sapiens, UniProt Q06546 1-454); details: protein: recombinant; tags: N-terminal GST; dsDNA, one strand shown
T3 sequence: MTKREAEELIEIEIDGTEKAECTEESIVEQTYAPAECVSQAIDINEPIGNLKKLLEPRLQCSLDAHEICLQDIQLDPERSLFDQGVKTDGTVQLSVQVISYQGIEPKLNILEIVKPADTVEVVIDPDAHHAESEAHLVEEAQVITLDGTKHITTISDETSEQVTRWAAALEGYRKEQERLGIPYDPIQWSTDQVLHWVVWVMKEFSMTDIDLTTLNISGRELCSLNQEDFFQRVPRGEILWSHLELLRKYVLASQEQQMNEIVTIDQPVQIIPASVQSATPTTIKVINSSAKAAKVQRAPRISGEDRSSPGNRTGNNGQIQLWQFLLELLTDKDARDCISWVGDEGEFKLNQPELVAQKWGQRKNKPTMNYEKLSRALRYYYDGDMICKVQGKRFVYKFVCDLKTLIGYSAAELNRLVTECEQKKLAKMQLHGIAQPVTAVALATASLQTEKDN
How it was run: as §1

ERG = target: T4, ERG (Homo sapiens, UniProt P11308 1-479); details: protein: recombinant; tags: N-terminal GST; dsDNA, one strand shown
T4 sequence: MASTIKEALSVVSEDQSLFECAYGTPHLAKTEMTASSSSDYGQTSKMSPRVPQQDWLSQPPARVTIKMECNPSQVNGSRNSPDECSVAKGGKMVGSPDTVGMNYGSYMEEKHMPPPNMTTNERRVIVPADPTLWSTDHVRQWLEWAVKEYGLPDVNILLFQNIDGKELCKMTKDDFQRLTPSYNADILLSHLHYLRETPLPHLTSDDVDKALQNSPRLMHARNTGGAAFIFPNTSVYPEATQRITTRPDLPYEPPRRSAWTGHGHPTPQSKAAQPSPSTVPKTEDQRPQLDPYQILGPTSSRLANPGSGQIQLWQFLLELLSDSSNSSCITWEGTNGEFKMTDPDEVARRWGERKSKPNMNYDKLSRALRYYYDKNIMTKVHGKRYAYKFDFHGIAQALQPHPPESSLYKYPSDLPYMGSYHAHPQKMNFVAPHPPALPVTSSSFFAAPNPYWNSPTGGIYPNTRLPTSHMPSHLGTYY
How it was run: as §1

ELF1 = ELF1 (Homo sapiens, UniProt P32519 1-619); details: protein: recombinant; tags: N-terminal GST; dsDNA, one strand shown
How it was run: as §1

EHF = target: T5, EHF (Homo sapiens, UniProt Q9NZC4 1-300); details: protein: recombinant; tags: N-terminal GST; dsDNA, one strand shown
T5 sequence: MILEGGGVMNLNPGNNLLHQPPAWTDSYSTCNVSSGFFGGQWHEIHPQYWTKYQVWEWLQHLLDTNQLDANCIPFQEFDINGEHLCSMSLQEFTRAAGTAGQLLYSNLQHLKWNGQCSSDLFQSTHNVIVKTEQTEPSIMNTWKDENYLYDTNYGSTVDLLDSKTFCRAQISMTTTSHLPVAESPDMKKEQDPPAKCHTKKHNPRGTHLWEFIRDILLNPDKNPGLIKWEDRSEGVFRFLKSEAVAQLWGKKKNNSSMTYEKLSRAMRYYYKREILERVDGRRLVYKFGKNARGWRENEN
How it was run: as §1

SPI1 = SPI1 (Homo sapiens, UniProt P17947 1-270); details: protein: recombinant; tags: N-terminal GST; dsDNA, one strand shown
How it was run: as §1

SPIB = SPIB (Homo sapiens, UniProt Q01892 1-262); details: protein: recombinant; tags: N-terminal GST; dsDNA, one strand shown
How it was run: as §1

ELK3 = target: T6, ELK3 (Homo sapiens, UniProt P41970 1-407); details: protein: recombinant; tags: N-terminal GST; dsDNA, one strand shown
T6 sequence: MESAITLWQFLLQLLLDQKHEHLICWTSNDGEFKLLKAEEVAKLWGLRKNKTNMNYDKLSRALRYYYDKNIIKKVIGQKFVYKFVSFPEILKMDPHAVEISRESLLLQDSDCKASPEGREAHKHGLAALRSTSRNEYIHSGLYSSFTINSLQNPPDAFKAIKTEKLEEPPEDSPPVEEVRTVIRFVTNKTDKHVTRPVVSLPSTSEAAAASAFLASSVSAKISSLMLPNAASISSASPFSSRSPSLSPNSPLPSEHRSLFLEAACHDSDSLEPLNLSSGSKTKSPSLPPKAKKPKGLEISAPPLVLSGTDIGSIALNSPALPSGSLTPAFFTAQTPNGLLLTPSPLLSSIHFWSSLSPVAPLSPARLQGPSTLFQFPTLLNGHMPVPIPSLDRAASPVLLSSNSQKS
How it was run: as §1

FEV = target: T7, FEV (Homo sapiens, UniProt Q99581 1-238); details: protein: recombinant; tags: N-terminal GST; dsDNA, one strand shown
T7 sequence: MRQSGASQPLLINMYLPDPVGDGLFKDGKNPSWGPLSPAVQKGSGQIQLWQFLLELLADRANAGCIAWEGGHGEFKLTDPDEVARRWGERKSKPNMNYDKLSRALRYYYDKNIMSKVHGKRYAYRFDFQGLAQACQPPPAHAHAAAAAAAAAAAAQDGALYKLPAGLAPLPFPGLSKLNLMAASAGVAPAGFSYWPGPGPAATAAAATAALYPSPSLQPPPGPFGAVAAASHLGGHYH
How it was run: as §1

ETV5 = ETV5 (Homo sapiens, UniProt P41161 1-510); details: protein: recombinant; tags: N-terminal GST; dsDNA, one strand shown
How it was run: as §1

HSF1 = HSF1 (Homo sapiens, UniProt Q00613 1-529); details: protein: recombinant; tags: N-terminal GST; chain copies: 3; dsDNA, one strand shown
How it was run: as §1

SPIC = target: T8, SPIC (Homo sapiens, UniProt Q8N5J4 1-248); details: protein: recombinant; tags: N-terminal GST; dsDNA, one strand shown
T8 sequence: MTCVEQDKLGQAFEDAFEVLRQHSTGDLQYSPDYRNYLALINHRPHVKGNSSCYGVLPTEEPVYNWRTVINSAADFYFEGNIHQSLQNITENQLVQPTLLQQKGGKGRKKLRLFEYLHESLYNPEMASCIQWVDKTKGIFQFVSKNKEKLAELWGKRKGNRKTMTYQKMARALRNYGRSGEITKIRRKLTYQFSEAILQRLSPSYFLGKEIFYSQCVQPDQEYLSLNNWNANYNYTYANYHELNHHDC
How it was run: as §1

ELF4 = ELF4 (Homo sapiens, UniProt Q99607 1-663); details: protein: recombinant; tags: N-terminal GST; dsDNA, one strand shown
How it was run: as §1

ELK4 = target: T9, ELK4 (Homo sapiens, UniProt P28324-2 1-405); details: protein: recombinant; tags: N-terminal GST; dsDNA, one strand shown
T9 sequence: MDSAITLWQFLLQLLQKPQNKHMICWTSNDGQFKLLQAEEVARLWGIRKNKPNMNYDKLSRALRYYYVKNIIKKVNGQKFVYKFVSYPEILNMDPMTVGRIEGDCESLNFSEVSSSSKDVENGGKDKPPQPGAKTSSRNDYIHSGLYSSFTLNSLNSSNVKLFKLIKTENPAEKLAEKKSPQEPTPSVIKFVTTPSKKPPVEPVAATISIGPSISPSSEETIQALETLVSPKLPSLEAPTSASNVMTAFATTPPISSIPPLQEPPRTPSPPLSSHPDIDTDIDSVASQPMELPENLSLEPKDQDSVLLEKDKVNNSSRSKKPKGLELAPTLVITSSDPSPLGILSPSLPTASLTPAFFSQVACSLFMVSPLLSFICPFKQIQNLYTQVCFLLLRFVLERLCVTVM
How it was run: as §1

ETV2 = target: T10, ETV2 (Homo sapiens, UniProt O00321 1-342); details: protein: recombinant; tags: N-terminal GST; dsDNA, one strand shown
T10 sequence: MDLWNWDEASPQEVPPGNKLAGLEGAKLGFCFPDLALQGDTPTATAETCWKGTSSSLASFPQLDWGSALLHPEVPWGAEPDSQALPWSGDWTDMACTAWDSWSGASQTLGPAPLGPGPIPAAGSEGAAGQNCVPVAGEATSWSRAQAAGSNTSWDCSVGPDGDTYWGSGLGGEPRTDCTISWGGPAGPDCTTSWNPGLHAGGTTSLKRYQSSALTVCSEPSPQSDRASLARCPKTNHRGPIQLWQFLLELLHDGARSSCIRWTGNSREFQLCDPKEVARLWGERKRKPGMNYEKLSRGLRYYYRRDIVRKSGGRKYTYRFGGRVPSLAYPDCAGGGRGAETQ
How it was run: as §1

ELF3 = target: T11, ELF3 (Homo sapiens, UniProt P78545 1-371); details: protein: recombinant; tags: N-terminal GST; dsDNA, one strand shown
T11 sequence: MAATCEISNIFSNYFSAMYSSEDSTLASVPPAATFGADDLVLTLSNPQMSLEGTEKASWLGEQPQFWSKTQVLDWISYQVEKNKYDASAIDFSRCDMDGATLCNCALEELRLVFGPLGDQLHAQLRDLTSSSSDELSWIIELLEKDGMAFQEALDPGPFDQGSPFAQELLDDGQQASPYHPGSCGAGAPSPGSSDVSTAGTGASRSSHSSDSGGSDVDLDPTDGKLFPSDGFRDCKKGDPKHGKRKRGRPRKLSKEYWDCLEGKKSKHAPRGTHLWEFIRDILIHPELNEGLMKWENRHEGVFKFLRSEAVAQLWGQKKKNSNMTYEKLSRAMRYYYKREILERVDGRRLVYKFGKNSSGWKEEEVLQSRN
How it was run: as §1

CRX = CRX (Homo sapiens, UniProt O43186 1-299); details: protein: recombinant; tags: N-terminal GST; dsDNA, one strand shown
How it was run: as §1

ETV1 = ETV1 (Homo sapiens, UniProt P50549 1-477); details: protein: recombinant; tags: N-terminal GST; dsDNA, one strand shown
How it was run: as §1

Sequence of SPIB (Q01892 whole entry): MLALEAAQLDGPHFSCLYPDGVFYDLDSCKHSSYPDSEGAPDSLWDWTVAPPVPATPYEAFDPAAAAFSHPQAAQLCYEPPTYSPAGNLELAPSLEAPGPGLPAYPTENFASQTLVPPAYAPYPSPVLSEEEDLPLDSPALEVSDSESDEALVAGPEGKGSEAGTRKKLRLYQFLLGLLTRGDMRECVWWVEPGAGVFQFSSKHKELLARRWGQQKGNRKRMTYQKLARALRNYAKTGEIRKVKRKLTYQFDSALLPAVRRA
Sequence of ETV1 (P50549 whole entry): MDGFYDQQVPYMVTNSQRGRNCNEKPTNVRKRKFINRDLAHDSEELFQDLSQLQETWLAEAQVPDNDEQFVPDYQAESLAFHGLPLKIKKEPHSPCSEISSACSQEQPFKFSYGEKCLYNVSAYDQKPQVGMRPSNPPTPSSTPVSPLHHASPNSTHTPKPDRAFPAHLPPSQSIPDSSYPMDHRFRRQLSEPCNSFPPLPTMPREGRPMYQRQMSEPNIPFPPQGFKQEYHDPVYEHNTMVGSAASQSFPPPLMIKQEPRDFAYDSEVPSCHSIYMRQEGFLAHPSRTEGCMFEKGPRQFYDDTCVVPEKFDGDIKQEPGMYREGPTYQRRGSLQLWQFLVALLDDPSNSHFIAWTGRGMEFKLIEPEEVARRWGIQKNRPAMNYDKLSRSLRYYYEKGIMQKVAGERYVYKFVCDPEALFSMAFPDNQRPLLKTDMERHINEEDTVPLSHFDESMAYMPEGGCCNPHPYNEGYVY
Sequence of ELF4 (Q99607 whole entry): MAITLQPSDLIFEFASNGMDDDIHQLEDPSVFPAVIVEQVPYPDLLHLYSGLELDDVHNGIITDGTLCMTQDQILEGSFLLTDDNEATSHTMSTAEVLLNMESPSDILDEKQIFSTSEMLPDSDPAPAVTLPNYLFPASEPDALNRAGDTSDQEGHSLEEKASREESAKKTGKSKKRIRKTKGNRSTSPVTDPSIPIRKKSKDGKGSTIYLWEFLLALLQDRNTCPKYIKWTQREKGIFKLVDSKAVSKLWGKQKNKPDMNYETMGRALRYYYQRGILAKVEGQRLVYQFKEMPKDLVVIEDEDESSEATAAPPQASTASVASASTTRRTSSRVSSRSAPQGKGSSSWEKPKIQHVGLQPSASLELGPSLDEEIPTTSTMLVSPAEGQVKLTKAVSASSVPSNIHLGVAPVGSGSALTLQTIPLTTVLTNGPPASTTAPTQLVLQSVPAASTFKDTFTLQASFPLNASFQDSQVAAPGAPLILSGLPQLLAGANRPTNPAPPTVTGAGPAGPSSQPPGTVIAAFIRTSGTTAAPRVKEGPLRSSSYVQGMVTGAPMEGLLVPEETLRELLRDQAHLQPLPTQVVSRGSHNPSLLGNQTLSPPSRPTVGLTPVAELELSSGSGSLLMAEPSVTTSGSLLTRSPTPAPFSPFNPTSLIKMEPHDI
Sequence of ETV5 (P41161 whole entry): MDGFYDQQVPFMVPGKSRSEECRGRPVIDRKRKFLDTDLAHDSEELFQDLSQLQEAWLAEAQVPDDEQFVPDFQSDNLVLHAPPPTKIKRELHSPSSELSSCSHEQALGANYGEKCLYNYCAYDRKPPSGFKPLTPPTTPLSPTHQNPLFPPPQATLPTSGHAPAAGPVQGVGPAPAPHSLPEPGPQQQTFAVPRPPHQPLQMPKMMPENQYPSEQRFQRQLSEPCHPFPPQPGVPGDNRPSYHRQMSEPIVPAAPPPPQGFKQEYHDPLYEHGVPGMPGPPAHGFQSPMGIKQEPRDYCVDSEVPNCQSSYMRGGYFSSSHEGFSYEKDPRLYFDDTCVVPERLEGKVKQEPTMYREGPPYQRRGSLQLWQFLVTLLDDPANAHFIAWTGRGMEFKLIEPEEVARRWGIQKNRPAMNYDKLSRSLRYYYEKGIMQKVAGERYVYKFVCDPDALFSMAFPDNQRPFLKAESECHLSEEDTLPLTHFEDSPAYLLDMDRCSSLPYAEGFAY
Sequence of CRX (O43186 whole entry): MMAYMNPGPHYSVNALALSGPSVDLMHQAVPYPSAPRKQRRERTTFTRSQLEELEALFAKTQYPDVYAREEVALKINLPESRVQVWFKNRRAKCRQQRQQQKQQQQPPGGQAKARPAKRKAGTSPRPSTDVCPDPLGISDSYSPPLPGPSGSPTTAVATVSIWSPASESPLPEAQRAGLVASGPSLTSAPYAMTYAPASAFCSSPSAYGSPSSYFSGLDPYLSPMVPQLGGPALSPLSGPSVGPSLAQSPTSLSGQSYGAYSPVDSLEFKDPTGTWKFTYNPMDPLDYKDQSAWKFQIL
Sequence of ELF1 (P32519 whole entry): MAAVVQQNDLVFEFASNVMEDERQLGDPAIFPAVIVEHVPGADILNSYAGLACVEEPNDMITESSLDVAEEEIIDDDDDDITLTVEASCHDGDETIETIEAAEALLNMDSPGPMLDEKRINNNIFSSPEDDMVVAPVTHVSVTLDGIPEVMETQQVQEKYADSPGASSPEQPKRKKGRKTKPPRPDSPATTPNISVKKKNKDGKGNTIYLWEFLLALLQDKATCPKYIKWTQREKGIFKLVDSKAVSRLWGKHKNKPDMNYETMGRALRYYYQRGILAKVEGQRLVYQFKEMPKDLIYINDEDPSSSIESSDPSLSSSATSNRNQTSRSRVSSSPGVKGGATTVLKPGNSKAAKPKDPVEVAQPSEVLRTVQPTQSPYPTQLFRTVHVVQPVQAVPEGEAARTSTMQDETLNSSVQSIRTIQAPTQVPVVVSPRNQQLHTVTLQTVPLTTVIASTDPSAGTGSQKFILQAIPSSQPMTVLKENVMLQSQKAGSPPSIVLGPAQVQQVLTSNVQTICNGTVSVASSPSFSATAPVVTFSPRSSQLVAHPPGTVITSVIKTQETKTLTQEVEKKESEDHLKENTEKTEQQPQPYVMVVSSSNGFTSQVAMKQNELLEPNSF
Sequence of HSF1 (Q00613 whole entry): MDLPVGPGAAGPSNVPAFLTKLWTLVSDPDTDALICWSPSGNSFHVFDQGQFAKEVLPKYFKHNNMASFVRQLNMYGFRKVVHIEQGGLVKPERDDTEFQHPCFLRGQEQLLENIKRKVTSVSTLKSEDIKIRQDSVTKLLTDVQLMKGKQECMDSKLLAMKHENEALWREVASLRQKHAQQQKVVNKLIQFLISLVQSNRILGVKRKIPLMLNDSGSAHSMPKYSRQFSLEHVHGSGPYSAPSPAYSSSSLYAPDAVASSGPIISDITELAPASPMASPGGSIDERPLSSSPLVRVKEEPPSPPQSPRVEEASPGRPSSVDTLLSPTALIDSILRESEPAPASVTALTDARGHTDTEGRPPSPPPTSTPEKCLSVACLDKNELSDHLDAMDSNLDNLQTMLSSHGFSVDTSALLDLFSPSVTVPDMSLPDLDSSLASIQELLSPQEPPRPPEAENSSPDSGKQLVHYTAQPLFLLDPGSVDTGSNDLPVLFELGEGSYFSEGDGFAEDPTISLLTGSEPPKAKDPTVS

GGCCTT
binding signal (FLI1): 1.17 fold enrichment (6-mer frequency, TF over GST control) | binding signal (ELK1): 1.18 fold enrichment (6-mer frequency, TF over GST control) | binding signal (GABPA): 1.29 fold enrichment (6-mer frequency, TF over GST control) | binding signal (ERG): 1.16 fold enrichment (6-mer frequency, TF over GST control) | binding signal (ELF1): 1.09 fold enrichment (6-mer frequency, TF over GST control) | binding signal (EHF): 1.13 fold enrichment (6-mer frequency, TF over GST control) | binding signal (SPI1): 1.18 fold enrichment (6-mer frequency, TF over GST control) | binding signal (SPIB): 1.19 fold enrichment (6-mer frequency, TF over GST control) | binding signal (ELK3): 1.17 fold enrichment (6-mer frequency, TF over GST control) | binding signal (FEV): 1.14 fold enrichment (6-mer frequency, TF over GST control) | binding signal (ETV5): 1.16 fold enrichment (6-mer frequency, TF over GST control) | binding signal (HSF1): 1.05 fold enrichment (6-mer frequency, TF over GST control) | binding signal (SPIC): 1.16 fold enrichment (6-mer frequency, TF over GST control) | binding signal (ELF4): 1.25 fold enrichment (6-mer frequency, TF over GST control) | binding signal (ELK4): 1.09 fold enrichment (6-mer frequency, TF over GST control) | binding signal (ETV2): 1.07 fold enrichment (6-mer frequency, TF over GST control) | binding signal (ELF3): 1.15 fold enrichment (6-mer frequency, TF over GST control) | binding signal (CRX): 1.02 fold enrichment (6-mer frequency, TF over GST control) | binding signal (ETV1): 1.1 fold enrichment (6-mer frequency, TF over GST control)
